In the supplement of paper PMC8728848:
The entries come from a sample that favours the strongest signals as a whole.

Columns and labels:
Assay in all cases: glycan array binding signal (z-score within array); higher = stronger binding
Details in all cases: glycan notation: IUPAC condensed, linker removed
[1] = molecular target: Fuc(a1-2)Gal
Outline: (§1)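 Arrays were curated from the Consortium for Functional Glycomics database, 3228 in total, and kept only where the protein sequence was available. Binding is expressed as a within-array Z-score. This score was averaged across arrays of the same protein sequence at different concentrations or buffers and across linkers, and negative values can be read as non-binding.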

[2] = molecular target: Fuc(a1-2)Gal(b1-3)GalNAc(a1-3)[Fuc(a1-2)]Gal(b1-4)Glc
Outline: as §1

[3] = molecular target: Fuc(a1-2)[Gal(a1-3)]Gal(b1-4)GlcNAc(b1-3)[Fuc(a1-2)[Gal(a1-3)]Gal(b1-4)GlcNAc(b1-6)]GalNAc
Outline: as §1

[4] = molecular target: Fuc(a1-2)[Gal(a1-3)]Gal(b1-4)[Fuc(a1-3)]GlcNAc(b1-3)GalNAc
Outline: as §1

[5] = molecular target: Fuc(a1-2)[GalNAc(a1-3)]Gal(b1-3)GlcNAc(b1-6)GalNAc
Outline: as §1

[6] = molecular target: Fuc(a1-2)[GalNAc(a1-3)]Gal(b1-4)GlcNAc(b1-3)Gal(b1-4)GlcNAc(b1-3)Gal(b1-4)GlcNAc
Outline: as §1

[7] = molecular target: Fuc(a1-3)[Gal(b1-4)]GlcNAc(b1-6)GalNAc
Outline: as §1

[8] = molecular target: Fuc(a1-3)[GalNAc(b1-4)]GlcNAc6S
Outline: as §1

[9] = molecular target: Gal(a1-4)Gal(b1-4)Glc
Outline: as §1

[10] = molecular target: Gal(b1-3)Gal(b1-4)GlcNAc
Outline: as §1

[11] = molecular target: Gal(b1-3)GlcNAc(b1-3)Gal(b1-4)GlcNAc(b1-2)[Gal(b1-3)GlcNAc(b1-3)Gal(b1-4)GlcNAc(b1-6)]Man(a1-6)[Gal(b1-3)GlcNAc(b1-3)Gal(b1-4)GlcNAc(b1-2)Man(a1-3)]Man(b1-4)GlcNAc(b1-4)[Fuc(a1-6)]GlcNAc
Outline: as §1

[12] = molecular target: Gal(b1-3)GlcNAc(b1-3)Gal(b1-4)GlcNAc(b1-3)Gal(b1-4)GlcNAc(b1-2)[Gal(b1-3)GlcNAc(b1-3)Gal(b1-4)GlcNAc(b1-3)Gal(b1-4)GlcNAc(b1-6)]Man(a1-6)[Gal(b1-3)GlcNAc(b1-3)Gal(b1-4)GlcNAc(b1-3)Gal(b1-4)GlcNAc(b1-2)Man(a1-3)]Man(b1-4)GlcNAc(b1-4)[Fuc(a1-6)]GlcNAc
Outline: as §1

[13] = molecular target: Gal(b1-4)GlcNAc(b1-2)Man(a1-3)[Gal(b1-4)GlcNAc(b1-2)Man(a1-6)]Man(b1-4)GlcNAc(b1-4)GlcNAc
Outline: as §1

[14] = molecular target: Gal(b1-4)GlcNAc(b1-2)[Gal(b1-4)GlcNAc(b1-4)]Man(a1-3)[Gal(b1-4)GlcNAc(b1-2)Man(a1-6)]Man(b1-4)GlcNAc(b1-4)GlcNAc
Outline: as §1

[15] = molecular target: Gal(b1-4)GlcNAc(b1-3)Gal(b1-4)GlcNAc(b1-2)[Gal(b1-4)GlcNAc(b1-3)Gal(b1-4)GlcNAc(b1-6)]Man(a1-6)[Gal(b1-4)GlcNAc(b1-3)Gal(b1-4)GlcNAc(b1-2)Man(a1-3)]Man(b1-4)GlcNAc(b1-4)[Fuc(a1-6)]GlcNAc
Outline: as §1

[16] = molecular target: Gal(b1-4)GlcNAc(b1-3)Gal(b1-4)GlcNAc(b1-3)Gal(b1-4)GlcNAc(b1-2)[Gal(b1-4)GlcNAc(b1-3)Gal(b1-4)GlcNAc(b1-3)Gal(b1-4)GlcNAc(b1-6)]Man(a1-6)[Gal(b1-4)GlcNAc(b1-3)Gal(b1-4)GlcNAc(b1-3)Gal(b1-4)GlcNAc(b1-2)Man(a1-3)]Man(b1-4)GlcNAc(b1-4)[Fuc(a1-6)]GlcNAc
Outline: as §1

[17] = molecular target: Gal(b1-4)GlcNAc(b1-3)Gal(b1-4)GlcNAc(b1-3)Gal(b1-4)GlcNAc(b1-3)Gal(b1-4)GlcNAc(b1-2)Man(a1-3)[Gal(b1-4)GlcNAc(b1-3)Gal(b1-4)GlcNAc(b1-3)Gal(b1-4)GlcNAc(b1-3)Gal(b1-4)GlcNAc(b1-2)Man(a1-6)]Man(b1-4)GlcNAc(b1-4)GlcNAc
Outline: as §1

[18] = molecular target: Gal(b1-4)GlcNAc(b1-3)Gal(b1-4)GlcNAc(b1-3)Gal(b1-4)GlcNAc(b1-3)Gal(b1-4)GlcNAc(b1-2)Man(a1-3)[Gal(b1-4)GlcNAc(b1-3)Gal(b1-4)GlcNAc(b1-3)Gal(b1-4)GlcNAc(b1-3)Gal(b1-4)GlcNAc(b1-2)Man(a1-6)]Man(b1-4)GlcNAc(b1-4)[Fuc(a1-6)]GlcNAc
Outline: as §1

[19] = molecular target: Gal(b1-4)GlcNAc(b1-3)Gal(b1-4)GlcNAc(b1-3)Gal(b1-4)GlcNAc(b1-3)Gal(b1-4)GlcNAc(b1-2)[Gal(b1-4)GlcNAc(b1-3)Gal(b1-4)GlcNAc(b1-3)Gal(b1-4)GlcNAc(b1-3)Gal(b1-4)GlcNAc(b1-6)]Man(a1-6)[Gal(b1-4)GlcNAc(b1-3)Gal(b1-4)GlcNAc(b1-3)Gal(b1-4)GlcNAc(b1-3)Gal(b1-4)GlcNAc(b1-2)Man(a1-3)]Man(b1-4)GlcNAc(b1-4)[Fuc(a1-6)]GlcNAc
Outline: as §1

[20] = molecular target: Gal(b1-4)GlcNAc(b1-3)Gal(b1-4)GlcNAc(b1-3)Gal(b1-4)GlcNAc(b1-3)Gal(b1-4)GlcNAc(b1-3)Gal(b1-4)GlcNAc(b1-2)Man(a1-3)[Gal(b1-4)GlcNAc(b1-3)Gal(b1-4)GlcNAc(b1-3)Gal(b1-4)GlcNAc(b1-3)Gal(b1-4)GlcNAc(b1-3)Gal(b1-4)GlcNAc(b1-2)Man(a1-6)]Man(b1-4)GlcNAc(b1-4)GlcNAc
Outline: as §1

[21] = molecular target: Gal(b1-4)GlcNAc(b1-3)Gal(b1-4)GlcNAc(b1-3)Gal(b1-4)GlcNAc(b1-3)Gal(b1-4)GlcNAc(b1-3)Gal(b1-4)GlcNAc(b1-2)Man(a1-3)[Gal(b1-4)GlcNAc(b1-3)Gal(b1-4)GlcNAc(b1-3)Gal(b1-4)GlcNAc(b1-3)Gal(b1-4)GlcNAc(b1-3)Gal(b1-4)GlcNAc(b1-2)Man(a1-6)]Man(b1-4)GlcNAc(b1-4)[Fuc(a1-6)]GlcNAc
Outline: as §1

[22] = molecular target: Gal(b1-4)GlcNAc(b1-3)Gal(b1-4)GlcNAc(b1-3)Gal(b1-4)GlcNAc(b1-3)Gal(b1-4)GlcNAc(b1-3)Gal(b1-4)GlcNAc(b1-2)[Gal(b1-4)GlcNAc(b1-3)Gal(b1-4)GlcNAc(b1-3)Gal(b1-4)GlcNAc(b1-3)Gal(b1-4)GlcNAc(b1-3)Gal(b1-4)GlcNAc(b1-6)]Man(a1-6)[Gal(b1-4)GlcNAc(b1-3)Gal(b1-4)GlcNAc(b1-3)Gal(b1-4)GlcNAc(b1-3)Gal(b1-4)GlcNAc(b1-3)Gal(b1-4)GlcNAc(b1-2)Man(a1-3)]Man(b1-4)GlcNAc(b1-4)[Fuc(a1-6)]GlcNAc
Outline: as §1

[23] = molecular target: Gal(b1-4)GlcNAc(b1-3)Gal(b1-4)GlcNAc(b1-3)Gal(b1-4)GlcNAc(b1-3)Gal(b1-4)GlcNAc(b1-3)Gal(b1-4)GlcNAc(b1-3)Gal(b1-4)GlcNAc(b1-2)Man(a1-3)[Gal(b1-4)GlcNAc(b1-3)Gal(b1-4)GlcNAc(b1-3)Gal(b1-4)GlcNAc(b1-3)Gal(b1-4)GlcNAc(b1-3)Gal(b1-4)GlcNAc(b1-3)Gal(b1-4)GlcNAc(b1-2)Man(a1-6)]Man(b1-4)GlcNAc(b1-4)GlcNAc
Outline: as §1

[24] = molecular target: Gal(b1-6)Gal
Outline: as §1

[25] = molecular target: Gal3S(b1-3)GlcNAc
Outline: as §1

[26] = molecular target: Gal3S(b1-4)[Fuc(a1-3)]GlcNAc6S
Outline: as §1

[27] = molecular target: Gal6S(b1-3)GlcNAc
Outline: as §1

[28] = molecular target: Gal6S(b1-4)Glc6S
Outline: as §1

[29] = molecular target: GlcNAc(a1-3)Gal(b1-4)GlcNAc
Outline: as §1

[30] = molecular target: GlcNAc(b1-2)Gal(b1-3)GalNAc
Outline: as §1

[31] = molecular target: GlcNAc(b1-2)Man(a1-3)[GlcNAc(b1-4)][GlcNAc(b1-2)Man(a1-6)]Man(b1-4)GlcNAc(b1-4)GlcNAc
Outline: as §1

[32] = molecular target: GlcNAc(b1-3)Gal
Outline: as §1

[33] = molecular target: GlcNAc(b1-4)GlcNAc(b1-4)GlcNAc(b1-4)GlcNAc(b1-4)GlcNAc
Outline: as §1

[34] = molecular target: Man(a1-2)Man(a1-6)[Man(a1-3)]Man(a1-6)[Man(a1-2)Man(a1-2)Man(a1-3)]Man(b1-4)GlcNAc(b1-4)GlcNAc
Outline: as §1

[35] = molecular target: Man(a1-3)[Man(a1-6)]Man(a1-6)[Man(a1-3)]Man(b1-4)GlcNAc(b1-4)GlcNAc
Outline: as §1

[36] = molecular target: Neu5Ac(a2-3)Gal(b1-3)GalNAc6S
Outline: as §1

[37] = molecular target: Neu5Ac(a2-3)Gal(b1-3)GlcNAc(b1-3)Gal(b1-3)GlcNAc
Outline: as §1

[38] = molecular target: Neu5Ac(a2-3)Gal(b1-3)[Neu5Ac(a2-6)]GalNAc
Outline: as §1

[39] = molecular target: Neu5Ac(a2-3)Gal(b1-4)GlcNAc(b1-6)[Neu5Ac(a2-3)Gal(b1-3)]GalNAc
Outline: as §1

[40] = molecular target: Neu5Ac(a2-3)Gal(b1-4)[Fuc(a1-3)]GlcNAc(b1-3)Gal
Outline: as §1

[41] = molecular target: Neu5Ac(a2-6)Gal(b1-4)GlcNAc(b1-2)[Neu5Ac(a2-6)Gal(b1-4)GlcNAc(b1-6)]Man(a1-6)[Neu5Ac(a2-6)Gal(b1-4)GlcNAc(b1-2)Man(a1-3)][GlcNAc(b1-4)]Man(b1-4)GlcNAc(b1-4)GlcNAc
Outline: as §1

[42] = molecular target: Neu5Ac(a2-6)Gal(b1-4)GlcNAc(b1-3)Gal(b1-4)GlcNAc(b1-3)[Neu5Ac(a2-6)Gal(b1-4)GlcNAc(b1-3)Gal(b1-4)GlcNAc(b1-6)]GalNAc
Outline: as §1

[43] = molecular target: Neu5Ac(a2-6)GlcNAc(b1-4)GlcNAc
Outline: as §1

[44] = molecular target: Neu5Ac(a2-8)Neu5Ac(a2-3)[GalNAc(b1-4)]Gal(b1-4)Glc
Outline: as §1

B1: rCnSL-A (Clitocybe nebularis) (protein)
chain: VNPNLPGPNDVFVGFRGTNNIVGAIYEKDGIKDTPLNNGADAEMGPGSYITDGLFTARIFASGSAGNNPGTTATVCKIYASGVQWRGAPKGYIPVAYFGNGPTAEQRRQTYLRTLGLPGTAIRFGNLNTNPGQGPTAPRQMVVPPGPLRSLLKASCFPAADTRLPQTLHYFEKRVDWNIITAADSQTWGH
B1 was tested, and the “glycan array binding signal (z-score)” value [1] was -0.225, the “glycan array binding signal (z-score)” value [2] was -0.137 and the “glycan array binding signal (z-score)” value [3] was -0.176. For the same binder, the “glycan array binding signal (z-score)” value [4] was -0.339, the “glycan array binding signal (z-score)” value [5] was -0.306 and the “glycan array binding signal (z-score)” value [6] was -0.002. For the same binder, the “glycan array binding signal (z-score)” value [7] was -0.093, the “glycan array binding signal (z-score)” value [8] was -0.255 and the “glycan array binding signal (z-score)” value [9] was -0.211. The “glycan array binding signal (z-score)” value [10] was -0.132, the “glycan array binding signal (z-score)” value [11] was 1.95 and the “glycan array binding signal (z-score)” value [12] was 3.37. For the same binder, the “glycan array binding signal (z-score)” value [13] was -0.203, the “glycan array binding signal (z-score)” value [14] was 2.67 and the “glycan array binding signal (z-score)” value [15] was 3.11. The “glycan array binding signal (z-score)” value [16] was 5.46, the “glycan array binding signal (z-score)” value [17] was 8.55 and the “glycan array binding signal (z-score)” value [18] was 2.68. The “glycan array binding signal (z-score)” value [19] was 10.3, the “glycan array binding signal (z-score)” value [20] was 2.36 and the “glycan array binding signal (z-score)” value [21] was 5.05. For the same binder, the “glycan array binding signal (z-score)” value [22] was 13.6, the “glycan array binding signal (z-score)” value [23] was 7.72 and the “glycan array binding signal (z-score)” value [24] was -0.201. For the same binder, the “glycan array binding signal (z-score)” value [25] was -0.252, the “glycan array binding signal (z-score)” value [26] was -0.25 and the “glycan array binding signal (z-score)” value [27] was -0.309. For the same binder, the “glycan array binding signal (z-score)” value [28] was -0.241, the “glycan array binding signal (z-score)” value [29] was -0.253 and the “glycan array binding signal (z-score)” value [30] was -0.27. The “glycan array binding signal (z-score)” value [31] was -0.223, the “glycan array binding signal (z-score)” value [32] was -0.22 and the “glycan array binding signal (z-score)” value [33] was -0.217. For the same binder, the “glycan array binding signal (z-score)” value [34] was -0.138, the “glycan array binding signal (z-score)” value [35] was -0.237 and the “glycan array binding signal (z-score)” value [36] was -0.234. The “glycan array binding signal (z-score)” value [37] was -0.25, the “glycan array binding signal (z-score)” value [38] was -0.305 and the “glycan array binding signal (z-score)” value [39] was -0.165. The “glycan array binding signal (z-score)” value [40] was -0.229, the “glycan array binding signal (z-score)” value [41] was -0.269 and the “glycan array binding signal (z-score)” value [42] was 0.406. For the same binder, the “glycan array binding signal (z-score)” value [43] was -0.287 and the “glycan array binding signal (z-score)” value [44] was -0.246.
